# Measurements as given in PubChem BioAssay (EPA / NIEHS).
# Results filed as inconclusive are left out. Calls of active or inactive are those of the source. How the source made its calls: active means hit-call score of the fitted dose curve at least 0.9, where 1 is the maximum; inconclusive means response in the unintended direction; inactive means score below 0.9.
# Legend:
# [1] = biological target: human AKT serine/threonine Kinase 1 (AKT1), AKT1 (gene 207) (UniProt P31749); experiment: NVS_ENZ_hAKT1: NovaScreen (NVS) Enzymatic Assay for human AKT serine/threonine Kinase 1 (AKT1) (AID 2283138)
# human AKT serine/threonine Kinase 1 (AKT1), AKT1 (gene 207), sequence (P31749 whole entry, looked up): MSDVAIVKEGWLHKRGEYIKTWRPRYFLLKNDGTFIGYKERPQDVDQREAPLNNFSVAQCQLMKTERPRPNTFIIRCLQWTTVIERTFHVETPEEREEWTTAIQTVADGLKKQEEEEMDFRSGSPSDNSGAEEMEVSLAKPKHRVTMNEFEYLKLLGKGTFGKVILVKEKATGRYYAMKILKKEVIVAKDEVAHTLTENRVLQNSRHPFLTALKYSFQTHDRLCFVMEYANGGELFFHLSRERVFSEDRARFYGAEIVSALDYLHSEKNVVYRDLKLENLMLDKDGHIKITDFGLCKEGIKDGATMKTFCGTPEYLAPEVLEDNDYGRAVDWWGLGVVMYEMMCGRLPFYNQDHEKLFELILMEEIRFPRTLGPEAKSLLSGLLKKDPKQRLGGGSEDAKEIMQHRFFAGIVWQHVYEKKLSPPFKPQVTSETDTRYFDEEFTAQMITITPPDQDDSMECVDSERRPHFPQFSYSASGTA
# In short: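 Cell-free recombinant enzyme with substrate; activity read by fluorescence intensity after electrophoretic mobility shift separating substrate from product, 1 h after dosing. Single-concentration duplicates at 25 uM, then singleton concentration-response up to 50 uM; loss of signal versus DMSO.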
# [2] = biological target: human Beta-secretase (BACE), BACE1 (gene 23621) (UniProt P56817); experiment: NVS_ENZ_hBACE: NovaScreen (NVS) Enzymatic Assay for human Beta-secretase (BACE) (AID 2283140);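 further: hits are inhibitors that reduce fluorescent substrate signal versus DMSO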
# human Beta-secretase (BACE), BACE1 (gene 23621), sequence (P56817 whole entry, looked up): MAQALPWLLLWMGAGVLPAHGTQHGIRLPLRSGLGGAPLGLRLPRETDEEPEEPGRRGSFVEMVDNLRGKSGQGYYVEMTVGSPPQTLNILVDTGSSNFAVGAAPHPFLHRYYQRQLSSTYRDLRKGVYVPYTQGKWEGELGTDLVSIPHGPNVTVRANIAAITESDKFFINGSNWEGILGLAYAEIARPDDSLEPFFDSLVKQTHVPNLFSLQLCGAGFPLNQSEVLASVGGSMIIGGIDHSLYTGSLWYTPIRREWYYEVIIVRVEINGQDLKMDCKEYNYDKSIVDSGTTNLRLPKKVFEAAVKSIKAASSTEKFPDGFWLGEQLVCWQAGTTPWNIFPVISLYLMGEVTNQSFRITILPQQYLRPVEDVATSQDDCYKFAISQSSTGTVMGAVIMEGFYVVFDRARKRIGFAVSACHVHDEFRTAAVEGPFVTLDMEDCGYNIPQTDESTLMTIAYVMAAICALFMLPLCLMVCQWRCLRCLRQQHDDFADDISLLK
# In short: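 Cell-free fluorescence-intensity assay of recombinant BACE1 expressed in SF9 cells, read 1 hour after dosing. Loss of signal indicates reduced protease activity, fitted relative to DMSO negative control. Primary screen at 25 uM in duplicate; actives followed in concentration series.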
# [3] = biological target: human Dual Specificity Protein Phosphatase 3 (DUSP3), DUSP3 (gene 1845) (UniProt P51452); experiment: NVS_ENZ_hDUSP3: NovaScreen (NVS) Enzymatic Assay for human Dual Specificity Protein Phosphatase 3 (DUSP3) (AID 2283152);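 further: phosphatase activity of recombinant human DUSP3 on a fluorogenic substrate without cells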
# human Dual Specificity Protein Phosphatase 3 (DUSP3), DUSP3 (gene 1845), sequence (P51452 whole entry, looked up): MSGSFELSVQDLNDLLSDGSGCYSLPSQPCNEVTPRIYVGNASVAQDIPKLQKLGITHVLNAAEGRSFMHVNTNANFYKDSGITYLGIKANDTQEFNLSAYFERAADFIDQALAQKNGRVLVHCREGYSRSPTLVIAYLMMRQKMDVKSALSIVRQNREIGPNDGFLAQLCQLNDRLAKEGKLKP
# In short: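 Cell-free assay with recombinant human DUSP3 and fluorogenic substrate, read by fluorescence intensity. Primary screen ran duplicate at 25 uM; actives followed up in concentration series; loss of signal versus DMSO scored.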
# [4] = biological target: human FYN Proto-Oncogene, Src family Tyrosine Kinase (Fyn), FYN (gene 2534) (UniProt P06241); experiment: NVS_ENZ_hFyn: NovaScreen (NVS) Enzymatic Assay for human FYN Proto-Oncogene, Src family Tyrosine Kinase (Fyn) (AID 2283161)
# In short: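 Recombinant enzyme with fluorescent substrate, product separated by electrophoretic mobility shift; read 1 h after dosing. Duplicate 25 uM single-point screen, actives retested in concentration series; loss of signal vs DMSO.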
# [5] = biological target: human Caspase 5 (CASP5), CASP5 (gene 838) (UniProt P51878); experiment: NVS_ENZ_hCASP5: NovaScreen (NVS) Enzymatic Assay for human Caspase 5 (CASP5) (AID 2283137)
# human Caspase 5 (CASP5), CASP5 (gene 838), sequence (P51878 whole entry, looked up): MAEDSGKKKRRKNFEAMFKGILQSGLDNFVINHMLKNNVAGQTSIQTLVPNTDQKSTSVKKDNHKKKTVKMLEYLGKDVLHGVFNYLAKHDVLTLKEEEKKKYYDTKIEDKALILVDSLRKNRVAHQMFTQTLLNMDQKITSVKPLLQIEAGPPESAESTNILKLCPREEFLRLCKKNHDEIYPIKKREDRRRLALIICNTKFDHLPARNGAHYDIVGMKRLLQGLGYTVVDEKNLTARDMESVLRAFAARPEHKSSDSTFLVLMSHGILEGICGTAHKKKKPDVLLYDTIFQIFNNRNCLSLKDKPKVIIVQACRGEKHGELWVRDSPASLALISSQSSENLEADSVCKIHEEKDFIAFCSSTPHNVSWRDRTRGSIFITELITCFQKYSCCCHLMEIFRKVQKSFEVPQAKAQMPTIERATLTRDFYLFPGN
# In short: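 Recombinant E. coli-expressed human caspase 5 in a cell-free enzyme assay; fluorescence intensity read 2 hours after chemical dosing. Single-concentration duplicate screen at 25 uM, then concentration-response up to 50 uM for hits; DMSO negative control.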
# [6] = biological target: human Caspase 4 (CASP4), CASP4 (gene 837) (UniProt P49662); experiment: NVS_ENZ_hCASP4: NovaScreen (NVS) Enzymatic Assay for human Caspase 4 (CASP4) (AID 2283143)
# In short: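 The cell-free assay used E. coli-expressed enzyme with a fluorogenic substrate, read 2 h after dosing. Signal loss was scored versus DMSO. Screening was in duplicate at 25 uM, then singleton concentration-response up to 50 uM.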
# [7] = biological target: human Esterase Plasma (ES), BCHE (gene 590) (UniProt P06276); experiment: NVS_ENZ_hES: NovaScreen (NVS) Enzymatic Assay for human Esterase Plasma (ES) (AID 2283157)
# human Esterase Plasma (ES), BCHE (gene 590), sequence (P06276 whole entry, looked up): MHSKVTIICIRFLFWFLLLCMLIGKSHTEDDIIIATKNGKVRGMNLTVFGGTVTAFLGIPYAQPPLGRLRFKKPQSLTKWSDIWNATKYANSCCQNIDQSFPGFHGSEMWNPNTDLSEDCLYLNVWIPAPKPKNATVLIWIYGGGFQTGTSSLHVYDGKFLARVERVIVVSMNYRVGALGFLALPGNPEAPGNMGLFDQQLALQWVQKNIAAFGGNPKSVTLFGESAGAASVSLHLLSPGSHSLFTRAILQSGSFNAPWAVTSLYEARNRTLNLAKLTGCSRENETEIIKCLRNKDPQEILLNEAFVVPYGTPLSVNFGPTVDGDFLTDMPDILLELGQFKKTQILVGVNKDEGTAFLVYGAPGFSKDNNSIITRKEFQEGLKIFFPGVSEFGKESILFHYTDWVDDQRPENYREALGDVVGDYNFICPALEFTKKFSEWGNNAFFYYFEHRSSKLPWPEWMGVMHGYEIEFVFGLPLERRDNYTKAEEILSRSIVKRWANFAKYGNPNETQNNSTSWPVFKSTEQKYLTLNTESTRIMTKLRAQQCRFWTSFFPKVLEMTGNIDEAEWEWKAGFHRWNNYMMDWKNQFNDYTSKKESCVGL
# In short: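 Esterase from human plasma, cell-free, colorimetric absorbance read 0.25 h after dosing. Screened at 25 uM in duplicate, with threshold-passing chemicals run in concentration-response up to 50 uM; loss of signal fitted versus DMSO.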
# Caspase-3 (Homo sapiens) = Caspase-3 (Homo sapiens) (UniProt P42574); experiment: NVS_ENZ_hCASP3: NovaScreen (NVS) Enzymatic Assay for human Caspase 3 (CASP3) (AID 2283139)
# Caspase-3 (Homo sapiens), sequence (P42574 whole entry, looked up): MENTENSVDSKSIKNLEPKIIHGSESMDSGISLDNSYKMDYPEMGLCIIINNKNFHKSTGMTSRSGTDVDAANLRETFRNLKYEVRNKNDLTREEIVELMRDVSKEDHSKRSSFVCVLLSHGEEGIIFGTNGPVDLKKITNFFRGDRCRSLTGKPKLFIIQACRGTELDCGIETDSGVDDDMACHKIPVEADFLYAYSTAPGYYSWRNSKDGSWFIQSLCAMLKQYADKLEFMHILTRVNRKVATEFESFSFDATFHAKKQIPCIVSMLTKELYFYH
# In short: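 Recombinant human caspase-3 from E. coli with a fluorogenic substrate, read by fluorescence 1 h after dosing. Primary screen in duplicate at 25 uM. Actives (for example ≥30% inhibition) rerun as concentration-response up to 50 uM.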
# [8] = biological target: human Elastase, ELANE (gene 1991) (UniProt P08246); experiment: NVS_ENZ_hElastase: NovaScreen (NVS) Enzymatic Assay for human Elastase (AID 2283153)
# human Elastase, ELANE (gene 1991), sequence (P08246 whole entry, looked up): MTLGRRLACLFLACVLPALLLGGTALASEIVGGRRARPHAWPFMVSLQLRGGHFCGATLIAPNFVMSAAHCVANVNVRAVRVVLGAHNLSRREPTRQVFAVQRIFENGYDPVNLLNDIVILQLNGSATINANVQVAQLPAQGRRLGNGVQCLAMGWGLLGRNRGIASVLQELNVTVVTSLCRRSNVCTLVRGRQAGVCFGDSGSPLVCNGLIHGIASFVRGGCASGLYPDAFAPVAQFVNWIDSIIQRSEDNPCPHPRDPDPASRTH
# In short: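 Cell-free elastase from human neutrophils, 1.5 h after dosing, activity read by absorbance. Primary screen in duplicate at 25 uM; hits (e.g., 30% inhibition) rerun in singleton concentration-response up to 50 uM, fitted versus DMSO.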
# [9] = biological target: Histone deacetylase 3 (Homo sapiens) (UniProt O15379); experiment: NVS_ENZ_hHDAC3: NovaScreen (NVS) Enzymatic Assay for human Histone Deacetylase 3 (HDAC3) (AID 2283163)
# In short: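 Recombinant human HDAC3 with fluorescent substrate, 1 h after dosing; product separated from substrate by electrophoretic mobility shift and read by fluorescence. Primary screen at 25 uM in duplicate; actives (e.g. ≥30% inhibition) retested in concentration-response up to 50 uM.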
# [10] = biological target: human Casein Kinase 1-delta (CK1D), CSNK1D (gene 1453) (UniProt P48730); experiment: NVS_ENZ_hCK1D: NovaScreen (NVS) Enzymatic Assay for human Casein Kinase 1-delta (CK1D) (AID 2283148)
# human Casein Kinase 1-delta (CK1D), CSNK1D (gene 1453), sequence (P48730 whole entry, looked up): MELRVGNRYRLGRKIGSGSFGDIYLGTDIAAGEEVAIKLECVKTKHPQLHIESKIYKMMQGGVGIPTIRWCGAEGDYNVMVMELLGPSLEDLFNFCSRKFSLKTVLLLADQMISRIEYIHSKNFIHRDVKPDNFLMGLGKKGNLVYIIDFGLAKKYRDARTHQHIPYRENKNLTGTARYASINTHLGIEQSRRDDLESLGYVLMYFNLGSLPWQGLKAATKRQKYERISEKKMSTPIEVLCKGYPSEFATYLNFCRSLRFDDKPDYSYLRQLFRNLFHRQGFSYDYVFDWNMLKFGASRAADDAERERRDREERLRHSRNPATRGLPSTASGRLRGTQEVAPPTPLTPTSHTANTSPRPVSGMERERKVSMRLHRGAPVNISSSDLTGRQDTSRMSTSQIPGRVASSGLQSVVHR
# In short: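 Recombinant human CK1-delta, cell-free; fluorescent substrate with electrophoretic mobility-shift separation of product, read 1 h after dosing. Single 25 uM duplicate screen, then concentration-response up to 50 uM; loss of signal vs DMSO.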
# [11] = biological target: human Aurora Kinase A - serine/threonine-protein Kinase 6 (AurA), AURKA (gene 6790) (UniProt O14965); experiment: NVS_ENZ_hAurA: NovaScreen (NVS) Enzymatic Assay for human Aurora Kinase A - serine/threonine-protein Kinase 6 (AurA) (AID 2283142)
# In short: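 Cell-free enzymatic assay with human Aurora A, 1 hour after dosing. Fluorescent substrate turnover detected after electrophoretic mobility shift separation of substrate and product. Screened at 25 uM, actives retested in concentration-response up to 50 uM.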
# CDK2 (gene 1017) = CDK2 (gene 1017) (UniProt P24941); experiment: NVS_ENZ_hCDK2: NovaScreen (NVS) Enzymatic Assay for human Cyclin-Cependent Kinase 2 (CDK2) (AID 2283144)
# In short: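 Cell-free recombinant human CDK2 with fluorescent substrate, product separated by electrophoretic mobility shift; 1 hr read. Primary screen at 25 uM in duplicate, actives retested in concentration-response up to 50 uM; loss of signal versus DMSO.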
# [12] = biological target: human Colony Stimulating Factor 1 Receptor (CSF1R), CSF1R (gene 1436) (UniProt P07333); experiment: NVS_ENZ_hCSF1R: NovaScreen (NVS) Enzymatic Assay for human Colony Stimulating Factor 1 Receptor (CSF1R) (AID 2283150)
# In short: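 Cell-free recombinant human CSF1R kinase with fluorescent substrate, product separated by electrophoretic mobility shift; read 1 h after dosing. Primary screen at 25 uM in duplicate, actives then in concentration-response up to 50 uM, relative to DMSO.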
# [13] = biological target: human Ephrin type-A Receptor 1 (EphA1), EPHA1 (gene 2041) (UniProt P21709); experiment: NVS_ENZ_hEphA1: NovaScreen (NVS) Enzymatic Assay for human Ephrin type-A Receptor 1 (EphA1) (AID 2283158);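 further: activity is signal loss versus DMSO meaning EphA1 kinase inhibition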
# In short: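 Biochemical kinase assay run cell-free; 1 h incubation; readout is fluorescence with mobility-shift separation of product. Concentration-response up to 50 uM for actives from a 25 uM screen.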
# [14] = biological target: human Fibroblast Growth Factor Receptor 1 (FGFR1), FGFR1 (gene 2260) (UniProt P11362); experiment: NVS_ENZ_hFGFR1: NovaScreen (NVS) Enzymatic Assay for human Fibroblast Growth Factor Receptor 1 (FGFR1) (AID 2283159);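 on AC50: hits lower the signal so potencies describe inhibitors of the kinase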
# human Fibroblast Growth Factor Receptor 1 (FGFR1), FGFR1 (gene 2260), sequence (P11362 whole entry, looked up): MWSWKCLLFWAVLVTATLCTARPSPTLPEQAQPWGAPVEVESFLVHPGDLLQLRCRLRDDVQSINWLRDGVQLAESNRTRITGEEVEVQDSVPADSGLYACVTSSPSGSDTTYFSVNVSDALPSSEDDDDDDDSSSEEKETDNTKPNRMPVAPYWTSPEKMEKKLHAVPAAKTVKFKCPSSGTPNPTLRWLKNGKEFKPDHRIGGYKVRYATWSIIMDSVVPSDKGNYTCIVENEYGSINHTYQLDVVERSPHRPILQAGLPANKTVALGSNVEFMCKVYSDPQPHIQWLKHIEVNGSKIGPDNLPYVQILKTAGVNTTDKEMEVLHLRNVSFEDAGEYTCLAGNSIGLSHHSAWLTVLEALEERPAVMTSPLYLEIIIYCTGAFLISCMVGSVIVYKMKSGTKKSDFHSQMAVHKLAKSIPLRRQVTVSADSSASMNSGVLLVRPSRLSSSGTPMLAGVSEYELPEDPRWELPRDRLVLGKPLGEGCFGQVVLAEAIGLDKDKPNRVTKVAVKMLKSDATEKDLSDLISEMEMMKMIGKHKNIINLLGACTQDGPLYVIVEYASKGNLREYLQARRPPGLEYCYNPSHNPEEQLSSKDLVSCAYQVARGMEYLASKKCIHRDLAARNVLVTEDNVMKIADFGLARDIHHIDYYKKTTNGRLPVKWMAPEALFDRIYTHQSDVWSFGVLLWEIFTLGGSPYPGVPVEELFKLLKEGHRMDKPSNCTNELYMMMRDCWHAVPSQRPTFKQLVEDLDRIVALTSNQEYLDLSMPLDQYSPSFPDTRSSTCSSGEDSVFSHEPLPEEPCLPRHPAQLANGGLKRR
# In short: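 Cell-free recombinant kinase with fluorescent substrate, product separated by electrophoretic mobility shift; read 1 hour after dosing, loss of signal relative to DMSO. Initial screen in duplicate at 25 uM, actives followed in concentration series.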
# [15] = biological target: human Epidermal Growth Factor Receptor (EGFR), EGFR (gene 1956) (UniProt P00533); experiment: NVS_ENZ_hEGFR: NovaScreen (NVS) Enzymatic Assay for human Epidermal Growth Factor Receptor (EGFR) (AID 2283151)
# In short: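 Cell-free kinase assay, fluorescence plus electrophoretic mobility shift separating substrate and product, read 1 hour after dosing; loss of signal vs DMSO. Duplicate screen at 25 uM, then concentration-response to 50 uM.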
# [16] = biological target: human Ephrin type-A Receptor 2 (EphA2), EPHA2 (gene 1969) (UniProt P29317); experiment: NVS_ENZ_hEphA2: NovaScreen (NVS) Enzymatic Assay for human Ephrin type-A Receptor 2 (EphA2) (AID 2283155)
# human Ephrin type-A Receptor 2 (EphA2), EPHA2 (gene 1969), sequence (P29317 whole entry, looked up): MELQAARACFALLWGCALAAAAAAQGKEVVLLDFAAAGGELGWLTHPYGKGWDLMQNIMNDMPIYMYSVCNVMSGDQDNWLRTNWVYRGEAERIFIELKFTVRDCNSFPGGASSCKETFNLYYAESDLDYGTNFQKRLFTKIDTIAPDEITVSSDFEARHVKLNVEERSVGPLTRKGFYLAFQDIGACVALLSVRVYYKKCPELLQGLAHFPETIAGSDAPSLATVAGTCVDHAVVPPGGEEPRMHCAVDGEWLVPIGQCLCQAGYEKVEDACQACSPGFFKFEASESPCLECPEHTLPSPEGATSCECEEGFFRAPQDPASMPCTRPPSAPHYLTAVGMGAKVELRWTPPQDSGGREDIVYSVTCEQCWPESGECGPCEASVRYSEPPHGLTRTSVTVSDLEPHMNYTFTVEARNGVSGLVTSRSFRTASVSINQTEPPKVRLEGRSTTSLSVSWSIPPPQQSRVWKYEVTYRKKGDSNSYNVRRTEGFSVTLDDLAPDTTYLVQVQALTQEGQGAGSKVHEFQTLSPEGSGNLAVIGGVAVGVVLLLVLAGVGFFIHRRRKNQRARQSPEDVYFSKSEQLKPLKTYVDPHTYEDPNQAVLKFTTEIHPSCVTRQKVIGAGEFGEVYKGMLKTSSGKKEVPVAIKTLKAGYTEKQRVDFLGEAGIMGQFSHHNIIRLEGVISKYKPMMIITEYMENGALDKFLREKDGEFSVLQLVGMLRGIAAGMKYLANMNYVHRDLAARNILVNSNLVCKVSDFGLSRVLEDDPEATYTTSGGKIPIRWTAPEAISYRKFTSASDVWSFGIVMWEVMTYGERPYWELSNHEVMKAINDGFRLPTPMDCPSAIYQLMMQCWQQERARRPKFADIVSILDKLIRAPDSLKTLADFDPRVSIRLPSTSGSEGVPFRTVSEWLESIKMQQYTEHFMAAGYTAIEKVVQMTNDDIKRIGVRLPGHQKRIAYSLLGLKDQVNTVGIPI
# In short: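 Cell-free recombinant EphA2 kinase with specific substrate, 1 h, fluorescence with electrophoretic mobility-shift separation of substrate and product. Primary screen at 25 uM in duplicate; hits retested in singleton concentration-response up to 50 uM, referenced to DMSO.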
# [17] = biological target: Protein deacetylase HDAC6 (Homo sapiens) (UniProt Q9UBN7); experiment: NVS_ENZ_hHDAC6: NovaScreen (NVS) Enzymatic Assay for human Histone Deacetylase 6 (HDAC6) (AID 2283164)
# In short: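 Recombinant human HDAC6 with fluorescent substrate, 1 h; product separated from substrate by electrophoretic mobility shift. Primary screen in duplicate at 25 uM; actives retested singly in concentration-response up to 50 uM, fitted relative to DMSO.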
smiles,measurement,setting,value
CC(C)N(Cc1ccccc1)C(=O)C(C)(C)C,outcome,[1],inactive
CCC[CH2][Sn]([Cl])([CH2]CCC)[CH2]CCC,AC50,[2],4.02 µM (active)
same,AC50,[3],6.34 µM (active)
same,outcome,[4],inactive
Cc1cccc(N)c1N,outcome,[5],inactive
same,outcome,[6],inactive
same,AC50,[3],25 µM (active)
same,AC50,[7],23.1 µM (active)
O=P(OCCCl)(OCCCl)OCCCl,outcome,[1],inactive
Nc1ccc(Cl)cc1N,outcome,[5],inactive
same,AC50,Caspase-3 (Homo sapiens),4.4 µM (active)
same,AC50,[2],2.52 µM (active)
same,AC50,[3],6.31 µM (active)
same,outcome,[8],inactive
same,outcome,[7],inactive
same,outcome,[9],inactive
CC(C)(O)c1cnn2c(-c3ccc(F)c(-c4c(F)cccc4C#N)c3)cnc2n1,AC50,[2],5.34 µM (active)
same,outcome,[10],inactive
same,AC50,[3],40.8 µM (active)
COc1cc(C=O)cc2c1[C@H](COC(N)=O)[C@]1(OC(C)=O)ON2C[C@H]2[C@@H]1N2C(C)=O,outcome,[11],inactive
same,outcome,CDK2 (gene 1017),inactive
same,outcome,[12],inactive
same,AC50,[8],5.75 µM (active)
same,outcome,[13],inactive
Oc1ccc2ccc3cccc4ccc1c2c34,AC50,[5],5.32 µM (active)
same,AC50,[2],8.84 µM (active)
same,AC50,[6],5.26 µM (active)
same,AC50,[8],4.52 µM (active)
same,AC50,[14],14.9 µM (active)
Cc1ccc(N)c(N)c1,outcome,[2],inactive
CN(C)[C@@H]1C(=O)C(C(N)=O)=C(O)[C@@]2(O)C(=O)C3=C(O)c4c(O)cccc4[C@@](C)(O)[C@H]3C[C@@H]12,AC50,[5],10.9 µM (active)
same,outcome,[2],inactive
same,AC50,[3],7.39 µM (active)
same,AC50,[8],18.5 µM (active)
same,outcome,[7],inactive
CCN(CC)N=O,outcome,[11],inactive
same,outcome,[10],inactive
same,outcome,[12],inactive
same,outcome,[15],inactive
same,outcome,[16],inactive
same,outcome,[14],inactive
same,outcome,[4],inactive
same,outcome,[17],inactive
Cc1cc(N=Nc2ccccc2C)ccc1N,AC50,[2],25 µM (active)
CCCCCCCCOC(=O)c1ccc(C(=O)OCCCCCCCC)c(C(=O)OCCCCCCCC)c1,outcome,Caspase-3 (Homo sapiens),inactive
same,AC50,[2],11.2 µM (active)
same,AC50,[8],37.9 µM (active)
same,outcome,[16],inactive
CCCSC(=O)N(CCC)CCC,outcome,Caspase-3 (Homo sapiens),inactive
CCNS(=O)(=O)C(F)(F)C(F)(F)C(F)(F)C(F)(F)C(F)(F)C(F)(F)C(F)(F)C(F)(F)F,outcome,[1],inactive
same,AC50,[2],8.43 µM (active)
same,outcome,CDK2 (gene 1017),inactive
same,outcome,[10],inactive
same,outcome,[15],inactive
same,outcome,[3],inactive
same,outcome,[16],inactive
same,outcome,[13],inactive
same,outcome,[14],inactive
same,outcome,[9],inactive
